# The supplement of paper PMC6555819
# Legend:
# Experiment in all cases: PBM binding z-score (relative to random genomic background probes); higher = stronger binding; sequences stand for … in GC…GCGATTGACAGCGTAGAATGAAGG
# [1] = tested on: PPARg:RXRa DBDmut IVT, anti-RXR (DBD mutation: RXRa K156A/R161A, NR concentration 270 nM, RXRa partner concentration 90 nM)
# Method in brief: (§1)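 Custom Agilent 4×180K protein-binding microarrays carried double-stranded probes. Their 34-nt variable regions held direct-repeat seeds, single-nucleotide variants, half-site ablations and random human genomic background sequences. Arrays were incubated 1 h with ligand-free nuclear receptor dimers in PBS pH 7.4, 2% milk, 0.02% Triton X-100, 1 mM DTT, 0.2 mg/mL BSA and 0.4 mg/ml salmon testes DNA. Antibodies against each partner (one per run) detected binding, and scanned fluorescence was regression-normalized. Binding z-scores use random background probes as reference.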
# [2] = tested on: PPARg:RXRa IVT, anti-PPARg (NR concentration 270 nM, RXRa partner concentration 90 nM)
# Method in brief: as §1
# [3] = tested on: PPARg DBDmut:RXRa IVT, anti-PPARg (DBD mutation: PPARg1 K132A/R137A, NR concentration 270 nM, RXRa partner concentration 90 nM)
# Method in brief: as §1
# [4] = tested on: PPARg DBDmut IVT, anti-PPARg (DBD mutation: PPARg1 K132A/R137A, NR concentration 270 nM)
# Method in brief: as §1
# [5] = tested on: PPARg homodimer (NR concentration 180 nM)
# Method in brief: as §1
# [6] = tested on: PXR:RXRa (NR concentration 270 nM, RXRa partner concentration 90 nM)
# Method in brief: as §1
# [7] = tested on: PXR homodimer (NR concentration 270 nM)
# Method in brief: as §1
# [8] = tested on: RARa:RXR (NR concentration 270 nM, RXRa partner concentration 90 nM)
# Method in brief: as §1
# [9] = tested on: RARa homodimer (NR concentration 270 nM)
# Method in brief: as §1
# [10] = tested on: RARb:RXRa (NR concentration 270 nM, RXRa partner concentration 90 nM)
# Method in brief: as §1
# [11] = tested on: RARb homodimer (NR concentration 270 nM)
# Method in brief: as §1
# [12] = tested on: RARg:RXRa (NR concentration 270 nM, RXRa partner concentration 90 nM)
# Method in brief: as §1
# [13] = tested on: RARg homodimer (NR concentration 270 nM)
# Method in brief: as §1
# [14] = tested on: RXRa DBDmut IVT, anti-RXR (DBD mutation: RXRa K156A/R161A, NR concentration 90 nM)
# Method in brief: as §1
# [15] = tested on: RXRa homodimer (NR concentration 180 nM)
# Method in brief: as §1
# [16] = tested on: THRa:RXRa (NR concentration 90 nM, RXRa partner concentration 90 nM)
# Method in brief: as §1
# [17] = tested on: THRa homodimer (NR concentration 90 nM)
# Method in brief: as §1
# [18] = tested on: VDR homodimer (NR concentration 270 nM)
# Method in brief: as §1
Sequence,PBM binding z-score [1],PBM binding z-score [2],PBM binding z-score [3],PBM binding z-score [4],PBM binding z-score [5],PBM binding z-score [6],PBM binding z-score [7],PBM binding z-score [8],PBM binding z-score [9],PBM binding z-score [10],PBM binding z-score [11],PBM binding z-score [12],PBM binding z-score [13],PBM binding z-score [14],PBM binding z-score [15],PBM binding z-score [16],PBM binding z-score [17],PBM binding z-score [18]
ATACCAAGGTGACCGTGAGGTCGTTGATACTAAC,1.21,2.77,0.39,0.266,1.4,3.8,1.45,3.05,0.22,2.46,2.9,3.36,1.96,0.82,2.27,3.74,3.08,2.81
TAGCCTAGATCATGCGGGCCAGTATAGTGTCGGC,0.553,0.672,-0.852,-1.76,-1.53,-1.41,-1.04,-1.57,-0.691,-1.2,-1.16,-0.937,-0.627,-1,-0.796,-1.05,-1.46,-1.14
AGAACGAGGGCACGCTGAGATGATAGCAGAGTAG,4.28,3.41,0.615,0.133,0.5,0.342,-0.229,0.762,-0.576,2.5,1.2,1.91,2.21,1.8,1.41,1.48,-0.0737,0.452
AATACAGGGTCACTAGGCCAGGGTAGGTACGAAT,3.28,6,2.53,1.9,2.35,3.05,0.325,3.76,1.02,4.23,3.44,4.88,4.64,2.33,5.25,3.41,1.34,2.71
TCTAGTTGGTCAAAGGTCACACGCTCGAAATGCG,3.58,6.36,0.719,1.69,5.16,6,2.22,7.76,3.91,4.97,5.31,7.41,6.67,1.72,8.75,4.01,2.09,2.92
TCTTTTAGTTGATTAGGGCAACCGAAACAGCGGA,2.25,2.54,2.77,2.73,1.2,0.77,0.929,0.951,1.25,1.79,1.02,1.27,1.12,1.2,0.836,1.07,0.745,0.435
CCTAGCAGGCCAATCTGGGTCACACAAGGCTTGA,4.53,5.23,0.519,-0.276,0.856,1.56,-0.6,1.86,0.119,1.76,2.53,1.61,1.82,0.0737,1.63,3.99,0.9,0.17
TCTTGTAGATCAATAGAGGTTAAGAAGGTGCGCT,1.45,0.982,-0.0465,0.519,0.274,2.12,-0.00143,1.94,0.262,0.921,1.27,0.969,0.482,0.518,1.33,2.37,-0.695,0.298
AGTCAATGTTCACTAGGTAACGTAAGATTCAGCT,1.92,2.92,1.08,0.776,0.288,-0.0899,-0.202,-0.181,-0.0197,0.143,0.00708,0.177,0.455,0.313,0.0273,0.29,0.282,-0.164
TAGCCTAGATCAGATCGGGCCAGTATACGCTATA,-0.0973,0.607,-0.736,-0.528,-1.3,-0.794,-1.1,-0.901,-1.23,-1.19,-1.29,-0.519,-0.508,-1.09,-0.577,0.52,-1.58,-1.04
CAAACTAGTTCAAAGGTCAAAGTCGAGCCAACCA,3.06,5.87,1.03,1.34,6.05,6.85,3.08,8.58,3.93,5.27,4.9,7.49,6.13,3.58,9.59,4.16,1.06,3.89
CCGACTGGGGCAAGGTTACCTTAACGCACAGCCA,3.34,3.76,-1.05,-0.772,0.376,0.303,-0.595,0.858,-0.882,1.63,1.27,0.881,1.11,-0.49,1.1,2.07,1.66,-0.391
TAATATAGGTAAAAGGTGAAAGTCGGTGTGGTAA,7.05,6.22,2.17,1.62,2.02,1.8,0.982,3.16,1.75,1.94,2.01,2.15,1.32,0.341,2.95,1.87,0.816,0.638
TAGCATAGGTCATTGGGCCAGTATAGTACGCATC,1.83,3.4,0.78,0.329,1.56,2.87,-0.00464,3.16,0.152,3.97,3.23,4.88,4.65,1.58,4.77,2.29,-0.526,0.622
CAAACTAGGTCAAGGTCAAACTCGGTTTGTGCCA,7.83,8.72,1.79,1.1,2.32,5.44,2.6,5.03,1.19,5.27,5.07,6.04,6.55,3.28,5.73,4.64,3.95,3.81
